Assay outcomes deposited in PubChem BioAssay by Broad Institute.
T cruzi growth-1: inhibitors of T. cruzi proliferation. T. cruzi beta-gal in NIH3T3, GalScreen luminescence, 90 h. 77,000 compounds, 5.9% hits. AID 624255. inhibition, % at 8.34 µM;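 active means mean inhibition above about 93%, with at least 55% of replicates each passing it, limit read from the data, passing the limit was not always enough; inconclusive means only one of those two conditions holds; inactive means neither condition holds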
C diff growth: blocks growth of Clostridium difficile | Clostridium difficile clinical isolate growth, OD600, 24 h; active compounds read low | growth activity, negative = inhibition, % at 16 µg/mL (by protocol) | 86,000 compounds, 0.25% hits | AID 1259249;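 active means mean growth activity at or below -80% and every replicate also at or below -80%; inconclusive means mean at or below -80% but some replicate above -80%; inactive means mean growth activity above -80%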
Pf Dd2 inh: blocks growth of Plasmodium falciparum Dd2 parasites. 94,000 compounds, 2.3% hits. P. falciparum Dd2 growth, SYBR Green, 72 h; active compounds read low. activity change, % at 10 µM; in the data active means activity change below about -80%; inconclusive means no clear call, values can overlap the other calls
T cruzi growth-2: blocks T. cruzi growth in NIH3T3 host cells | inhibition, % at 8.35 µM | 5,600 compounds, 72% hits | shares compounds with T cruzi growth-1 | T. cruzi beta-gal in NIH3T3, GalScreen luminescence, 90 h;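 active means mean replicate inhibition above about 95% and at least 55% of replicates individually reaching it, limit read from the data; inconclusive means only one of the two criteria is met; inactive means neither criterion is met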
T cruzi growth-3: blocks T. cruzi growth in NIH3T3 host cells; shares compounds with T cruzi growth-1; T. cruzi beta-gal in NIH3T3, GalScreen luminescence, 90 h; inhibition, % at 2.09 µM; 5,600 compounds, 21% hits; AID 651740;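 active means mean inhibition above about 95%, with at least 55% of replicates also reaching it, limit read from the data; inconclusive means meets just one of the two conditions; inactive means meets neither condition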
3T3 cytotox: NIH/3T3 (mouse) viability loss. shares compounds with T cruzi growth-1. NIH/3T3 viability, CellTiter-Glo ATP luminescence, 90 h. cytotoxicity (signal decrease), % at 8.35 µM. 5,600 compounds, 14% hits. AID 651742;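 active means mean signal decrease across replicates above about 35% based on untreated-well scatter, with enough replicates individually passing, limit read from the data; inconclusive means no rule stated though some were filed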
NIH3T3 tox 2: NIH/3T3 (mouse) viability loss; inhibition, % at 24.9 µM; NIH/3T3 viability, CellTiter-Glo ATP luminescence, 90 h; shares compounds with T cruzi growth-1; 5,600 compounds, 56% hits;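 active means mean loss of cell viability signal at or above a set limit, and enough replicates individually reaching it; inconclusive means meets only the mean limit or only the replicate share; inactive means meets neither condition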
Large screens that a line does not name were inactive (follow-up assays come after a bar, where shown). Most compounds without a hit are left out; they make up all but 6.7% or so of the library.

Cc1ccc(S(=O)(=O)Nc2ccc3c(c2)C(=O)N([C@@H](C)CO)C[C@@H](C)[C@H](CN(C)Cc2ccc4c(c2)OCO4)OCCCC[C@H](C)O3)cc1	none
C[C@H](CO)N1C[C@H](C)[C@H](CN(C)Cc2ccc(C(=O)O)cc2)OCc2cnnn2CCCC1=O	none (no result: T cruzi growth-1)
CNC[C@@H]1Oc2ccc(NC(=O)Nc3ccccc3)cc2CC(=O)N([C@@H](C)CO)C[C@@H]1C	none
Cc1noc(C)c1NC(=O)N[C@H]1CC[C@H](CCNC(=O)C2CCCCC2)O[C@@H]1CO	none
COc1ccc(CN(C)C[C@H]2Oc3c(NS(=O)(=O)c4ccc(C)cc4)cccc3C(=O)N([C@H](C)CO)C[C@@H]2C)cc1	none
C[C@H](CO)N1C[C@H](C)[C@H](CN(C)C(=O)c2ccc(F)cc2)Oc2cc(C3=CCCCC3)ccc2S1(=O)=O	T cruzi growth-1 111.5 | T cruzi growth-2 101.4 | T cruzi growth-3 inactive | 3T3 cytotox inactive | NIH3T3 tox 2 61.6
CCNC(=O)C[C@H]1CC[C@@H]2[C@H](COc3ccc(NC(=O)Nc4ccccc4Cl)cc3C(=O)N2C)O1	none
O=C(C[C@@H]1CC[C@@H]2[C@H](COC[C@@H](O)CN2S(=O)(=O)c2ccc(F)cc2)O1)NCC1CC1	none
Cc1ccc(S(=O)(=O)N(C)C[C@H]2Oc3cc(-c4cccc(F)c4)ccc3S(=O)(=O)N([C@H](C)CO)C[C@@H]2C)cc1	T cruzi growth-1 126 | T cruzi growth-2 105 | T cruzi growth-3 inactive | 3T3 cytotox 36 | NIH3T3 tox 2 inactive
CCCC(=O)Nc1ccc2c(c1)C(=O)N(C)[C@H]1CC[C@@H](CC(=O)NCCc3ccccc3)O[C@@H]1CO2	none
COC(=O)c1ccc(CN2CC(=O)N3[C@H](CO)[C@@H](c4ccc(-c5ccccc5F)cc4)[C@@H]3C2)cc1	none (no result: T cruzi growth-1)
C[C@@H]1CCCCO[C@@H](CN(C)CC2CCCCC2)[C@@H](C)CN([C@@H](C)CO)C(=O)c2cc(NS(C)(=O)=O)ccc2O1	T cruzi growth-1 104 | T cruzi growth-2 inactive | T cruzi growth-3 inactive | 3T3 cytotox inactive | NIH3T3 tox 2 inactive
C[C@H](CO)N1C[C@H](C)[C@@H](CN(C)Cc2ccc(C(=O)Nc3ccccc3N)cc2)Oc2c(NC(=O)c3ccncc3)cccc2C1=O	T cruzi growth-1 inconclusive | T cruzi growth-2 102 | T cruzi growth-3 inactive | 3T3 cytotox inactive | NIH3T3 tox 2 25
Cc1ccccc1S(=O)(=O)N1[C@H](C#N)[C@H](c2ccc(-c3ccccc3)cc2)[C@H]1CO	T cruzi growth-1 103 | T cruzi growth-2 98 | T cruzi growth-3 inactive | 3T3 cytotox 41 | NIH3T3 tox 2 47
COc1ccc(NC(=O)Nc2ccc3c(c2)CC(=O)N([C@H](C)CO)C[C@@H](C)[C@@H](CN(C)Cc2ccc(C(=O)Nc4ccccc4N)cc2)O3)cc1	none (no result: T cruzi growth-1)
CN1C(=O)c2cc(NC(=O)C3CC3)ccc2OC[C@@H]2O[C@@H](CC(=O)NCc3cccc(F)c3)CC[C@H]21	none
CO[C@@H]1CN(C)C(=O)c2ccc(NC(=O)C3CC3)cc2OC[C@@H](C)N(Cc2ccncc2)C[C@H]1C	none (no result: C diff growth)
O=C(Nc1ccc(Cl)cc1)N1C[C@H]2[C@@H](c3ccccc31)[C@@H](CO)N2CC1CCCC1	T cruzi growth-1 108 | T cruzi growth-2 99 | T cruzi growth-3 inactive | 3T3 cytotox inactive | NIH3T3 tox 2 50
C/C=C/c1ccc2c(c1)O[C@@H](CN(C)C(=O)C1CCCCC1)[C@@H](C)CN([C@@H](C)CO)S2(=O)=O	none (no result: T cruzi growth-1, C diff growth)
COc1ccc(NC(=O)Nc2ccc3c(c2)C(=O)N([C@H](C)CO)C[C@H](C)[C@@H](CN(C)S(=O)(=O)c2ccc(F)cc2)OCCCC[C@@H](C)O3)cc1	none
CCCNC(=O)N1[C@@H](C#N)[C@@H](c2ccc(C#Cc3cccc(F)c3)cc2)[C@@H]1CO	T cruzi growth-1 100 | T cruzi growth-2 103 | T cruzi growth-3 inactive | 3T3 cytotox inactive | NIH3T3 tox 2 50
Cc1ccc(S(=O)(=O)N2CC[C@@H]3[C@@H](CO)Nc4ccc(C#Cc5cccc(F)c5)cc4[C@@H]32)cc1	T cruzi growth-1 99 | T cruzi growth-2 101 | T cruzi growth-3 108 | 3T3 cytotox 39 | NIH3T3 tox 2 57
C/C=C/c1ccc2c(c1)O[C@H](CN(C)C(=O)c1cccc(F)c1)[C@@H](C)CN([C@@H](C)CO)S2(=O)=O	none
C[C@@H]1CN([C@H](C)CO)S(=O)(=O)c2ccc(C3=CCCC3)cc2O[C@@H]1CN(C)C(=O)c1ccccn1	none
C[C@@H]1CN([C@@H](C)CO)C(=O)c2cccc(NC(=O)c3cnccn3)c2O[C@@H]1CN(C)Cc1ccc(C(=O)Nc2ccccc2N)cc1	T cruzi growth-1 106, Pf Dd2 inh -92 | T cruzi growth-2 inactive | T cruzi growth-3 inactive | 3T3 cytotox 47 | NIH3T3 tox 2 91
CN1CCN(C(=O)c2cc3c(c(-c4cccc(C#CCC5CCCC5)c4)n2)[C@@H](CCO)N(S(=O)C(C)(C)C)C3)CC1 (some centres undefined)	none (no result: C diff growth)
C[C@H]1CN([C@@H](C)CO)C(=O)c2ccccc2-c2ccccc2CO[C@H]1CN(C)S(=O)(=O)c1ccccc1F	none
CO[C@H]1CN(C)C(=O)c2cc(NS(=O)(=O)c3cccc(F)c3)ccc2OC[C@H](C)N(C(=O)Cc2cccnc2)C[C@@H]1C	none (no result: C diff growth)
COc1ccc(S(=O)(=O)Nc2ccc3c(c2)C(=O)N([C@H](C)CO)C[C@H](C)[C@H](CN(C)S(=O)(=O)c2cccs2)OCCCC[C@H](C)O3)cc1	T cruzi growth-1 inconclusive | T cruzi growth-2 106 | T cruzi growth-3 inactive | 3T3 cytotox inactive | NIH3T3 tox 2 inactive
OC[C@H]1[C@H](c2ccc(C#Cc3ccccc3F)cc2)[C@H]2CN(Cc3cncnc3)CCCCN21	T cruzi growth-1 101.0 | T cruzi growth-2 107.8 | T cruzi growth-3 inactive | 3T3 cytotox 39.5 | NIH3T3 tox 2 102.9
C[C@H](CO)N1C[C@H](C)[C@@H](CN(C)S(=O)(=O)c2ccc(F)cc2)Oc2ccc(NC(=O)CCN3CCOCC3)cc2CC1=O	none
OC[C@H]1[C@H](c2ccc(-c3ccccc3)cc2)[C@@H]2CN(CCC(F)(F)F)CCCCN12	T cruzi growth-1 106.1 | T cruzi growth-2 99.8 | T cruzi growth-3 inactive | 3T3 cytotox 64.9 | NIH3T3 tox 2 102.4
C[C@@H]1CCCCO[C@@H](CN(C)S(=O)(=O)c2ccc(F)cc2)[C@H](C)CN([C@@H](C)CO)C(=O)c2cc(NC(=O)Nc3ccc(F)cc3)ccc2O1	T cruzi growth-1 98.4 | T cruzi growth-2 104.9 | T cruzi growth-3 inactive | 3T3 cytotox inactive | NIH3T3 tox 2 inactive
Cc1ccc(S(=O)(=O)N2C[C@@H](O)COC[C@@H]3O[C@@H](CC(=O)NCc4ccc(Cl)c(Cl)c4)CC[C@H]32)cc1	none (no result: C diff growth)
